Results filed as inconclusive are left out. The source made the active and inactive calls. Calls follow the shape of the dose curve; as a rule, active = well fitted curve in the direction sought with a large enough effect; inconclusive = small, poorly fitted or top-dose-only effect, or another doubt; inactive = no such curve, though single readings can be large; an effect the other way counts as inactive or inconclusive.
Key:
[1] = target: Glutathione peroxidase 1 (Homo sapiens) (UniProt P07203); assay: Primary qHTS Assay for Inhibitors of Recombinant Selenoprotein Glutathione Peroxidase 1 (GPX1) (AID 1845191); also: nearly all actives have a fitted effect of over 65% in size; as to activity, negative = inhibition: % is scaled to controls: 0 for no effect and ±100 for the full control effect
Procedure, shortened: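 NADPH consumption tracked by fluorescence at 340/450 nm between t=0 and t=15 min, room temperature. Final mix: 10 nM GPX1, 100 nM glutathione reductase, 1 mM GSH, 0.5 mM NADPH, 0.5 mM cumene hydroperoxide, 0.01% BSA; 30 min compound–enzyme preincubation.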

[2] = target: Phospholipid hydroperoxide glutathione peroxidase GPX4 (Homo sapiens) (UniProt P36969); assay: Primary qHTS Assay for Inhibitors of Recombinant Selenoprotein Glutathione Peroxidase 4 (GPX4) (AID 1845192); also: nearly all actives have a fitted effect of over 65% in size; as to activity change, negative = inhibition: series mostly up to about 50 µM; % is scaled to controls: 0 for no effect and ±100 for the full control effect
Procedure, shortened: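 NADPH consumption followed by fluorescence at 340/450 nm, t=0 and after 15 min at room temperature. Reaction started with cumene hydroperoxide (0.5 mM final) after 30 min compound–GPX4 preincubation; final 200 nM GPX4, 100 nM GR, 1 mM GSH, 0.5 mM NADPH.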

[3] = target: Luciferin 4-monooxygenase (Photinus pyralis) (UniProt P08659); assay: Primary firefly luciferase (FLuc) qHTS assay for identification of artifact compounds. (AID 1845220); also: nearly all actives have a fitted effect of over 60% in size;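 as to activity change, negative = inhibition: series mostly up to about 54 µM; plate controls were DMSO vehicle for no effect and no enzyme for full effect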
Procedure, shortened: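 Cell-free, 1536-well qHTS. Buffer pH 7.6 with 0.01% Tween-20 and 0.05% BSA; 10 uM D-luciferin, 10 uM ATP; 10 nM P. pyralis luciferase; luminescence after 5 min.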

[4] = tested on: Nanoluciferase (engineered Oplophorus gracilirostris luciferase); assay: Primary Nanoluciferase (NLuc) qHTS assay for identification of artifact compounds. (AID 1845222); also: potency is read from the fitted curve at half-maximal effect;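 as to activity, negative = inhibition: series mostly up to about 54 µM; 0% = DMSO and -100% = no enzyme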
Procedure, shortened: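 Compounds are pinned into diluted (1:55) conditioned medium of NLuc-expressing S16 cells and held 15 min at room temperature protected from light. Nano-Glo substrate follows, and luminescence is read 5 min later.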

[5] = Primary redox qHTS assay for identification of artifact compounds. (AID 1845223);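 also: 0% = DMSO and 100% = reference compound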
Procedure, shortened: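 Redox-cycling detection via DTT (250 uM final) oxidation coupled to Amplex Red (25 uM)/HRP (250 mU/mL) in HBSS. 15 min preincubation plus 30 min after DTT, room temperature. Ex/Em 525/598 nm; 4-parameter Hill fit against DMSO and 10 uM DA3003.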

[6] = Primary fluorescence-based thiol-reactive (MSTI) qHTS assay for identification of artifact compounds. (AID 1845221); also: nearly all actives have a fitted effect of over 65% in size; also: potency is read from the fitted curve at half-maximal effect;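 as to activity change, negative = thiol reactive: series mostly up to about 54 µM; thiol-reactive compounds lower the probe fluorescence signal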
Procedure, shortened: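 Compounds were incubated 1 h at room temperature in the dark with the MSTI probe (4 uM) in PBS pH 7.4, 2% DMSO. Signals were normalized between Acetyl-MSTI and MSTI.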

Phospholipid hydroperoxide glutathione peroxidase GPX4 (Homo sapiens), sequence (P36969 whole entry, looked up): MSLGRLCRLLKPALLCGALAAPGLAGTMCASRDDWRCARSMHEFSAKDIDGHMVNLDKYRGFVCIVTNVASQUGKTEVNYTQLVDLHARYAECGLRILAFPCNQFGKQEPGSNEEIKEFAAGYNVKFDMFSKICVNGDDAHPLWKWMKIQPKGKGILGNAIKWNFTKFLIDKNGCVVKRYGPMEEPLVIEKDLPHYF
Glutathione peroxidase 1 (Homo sapiens), sequence (P07203 whole entry, looked up): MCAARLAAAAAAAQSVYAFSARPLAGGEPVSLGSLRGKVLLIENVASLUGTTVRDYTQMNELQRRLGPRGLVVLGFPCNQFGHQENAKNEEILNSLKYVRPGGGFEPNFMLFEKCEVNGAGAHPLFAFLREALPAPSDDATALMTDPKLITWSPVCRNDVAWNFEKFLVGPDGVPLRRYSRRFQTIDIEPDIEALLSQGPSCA

C[C@H]1CC[C@@]2(OC1)O[C@H]1CC3C4CC=C5C[C@H](O)C[C@@H](O[C@@H]6O[C@@H](C)[C@H](O)[C@@H](O)[C@H]6O[C@@H]6O[C@@H](C)[C@H](O)[C@@H](O)[C@H]6O)[C@]5(C)C4CC[C@]3(C)[C@H]1[C@@H]2C (some centres not stated)
inactive: Potency [1] | Potency [2] | Potency [3] | Potency [4] | Potency [5]

CC(C)CC(=O)OC[C@H]1O[C@@](COC(=O)CC(C)C)(O[C@H]2O[C@H](CO)[C@@H](O)[C@H](O)[C@H]2O)[C@@H](OC(=O)CC(C)C)[C@@H]1OC(=O)CC(C)C
inactive: Potency [1] | Potency [2] | Potency [3] | Potency [4] | Potency [5]

CC(C)(C)NCc1cc(Nc2ccnc3cc(Cl)ccc23)c2c(c1O)CCCC2
inactive: activity, negative = inhibition [1] -7.83% [at 0.4 µM] | activity change, negative = inhibition [2] -7.38% [at 0.409 µM] | activity change, negative = inhibition [3] -4.19% [at 0.464 µM] | redox activity (% of DA3003) [5] -4.12% [at 0.461 µM]

COc1cc(C[C@H]2COC(=O)[C@@H]2Cc2ccc(O)c(OC)c2)ccc1O
inactive: Potency [1] | Potency [2]
active: Potency [6] 14.7 µM

OC[C@H]1O[C@@H](n2cnc3c2NC=NC[C@H]3O)C[C@@H]1O
inactive: Potency [1] | Potency [2] | Potency [3] | Potency [4] | Potency [5]

CN1C(=O)N[C@@H](Cc2c[nH]c3c(Cl)cccc23)C1=O
inactive: Potency [1] | Potency [2] | Potency [3] | Potency [4] | Potency [5]

CC1(C)C(O)CCC2(C)C1C(O)C=C1COC(=O)C12O (configuration not stated)
inactive: Potency [1] | Potency [2] | Potency [3] | Potency [4] | Potency [5]

COc1cc(/C=C/CO)ccc1O[C@@H]1O[C@H](CO)[C@@H](O)[C@H](O)[C@H]1O
inactive: Potency [1] | Potency [2] | Potency [3] | Potency [4] | Potency [5]

Cc1ccc(C(=O)Nc2ccc(Oc3cc4cnn(C)c4cc3-c3cn[nH]c3)c(F)c2)c(=O)n1-c1ccc(F)cc1
inactive: Potency [1] | Potency [2] | Potency [3] | Potency [4] | Potency [5]

COc1c(C(CC(C)C)OC(C)=O)ccc(Oc2c(O)cc(C)cc2/C=C/C(C)=O)c1C(=O)O (configuration not stated)
active: Potency [6] 4.62 µM
inactive: Potency [1] | Potency [2] | Potency [4]

CC(=O)c1c(C)cc(O)cc1O[C@@H]1O[C@H](CO)[C@@H](O)[C@H](O)[C@H]1O
inactive: Potency [1] | Potency [2] | Potency [3] | Potency [4] | Potency [5]

NC(=O)c1ccc(OCC2NC(=O)C3CCCN3C2=O)cc1 (configuration not stated)
inactive: Potency [1] | Potency [2] | Potency [3] | Potency [4] | Potency [5]

C=C1CC[C@H]2[C@@](C)(CCC(O)[C@@]2(C)CO)[C@@H]1C/C=C(/C(=O)O)C(O)CO (some centres not stated)
inactive: Potency [1] | Potency [2] | Potency [3] | Potency [4] | Potency [5]

CC(C)CC(=O)OC[C@H]1O[C@@](COC(=O)CC(C)C)(O[C@H]2O[C@H](CO)[C@@H](O)[C@H](O)[C@H]2OC(=O)CC(C)C)[C@@H](OC(=O)CC(C)C)[C@@H]1O
inactive: Potency [1] | Potency [2] | Potency [3] | Potency [4] | Potency [5]

CC(C)C1(O[C@@H]2O[C@H](CO)[C@@H](O)[C@H](O)[C@H]2O)CC=C(CO)CC1 (some centres not stated)
inactive: Potency [1] | Potency [2] | Potency [3] | Potency [4] | Potency [5]

CC(=O)N1c2ccccc2C2(O)CC3C(=O)NC(CC(C)C)C(=O)N3C12 (configuration not stated)
inactive: Potency [1] | Potency [2] | Potency [3] | Potency [4] | Potency [5]

N#Cc1ccc2[nH]c(O)c(-c3ccc(CN4CCOCC4)cn3)c2c1
inactive: Potency [1] | Potency [2] | Potency [3] | Potency [4] | Potency [5]

C=CC(C)(C)C12CC3C(=O)NC(Cc4cnc[nH]4)C(=O)N3C1Nc1ccccc12 (configuration not stated)
inactive: Potency [1] | Potency [3] | Potency [6] | Potency [4] | Potency [5]

COC1CC(=O)C23C(=O)NC(CC(C)C)C2C(C)C(C)=CC3/C=C(\C)CCC1O (configuration not stated)
inactive: Potency [1] | Potency [3] | Potency [6] | Potency [4] | Potency [5]

CC(C)C(=O)c1cn(CC(=O)COc2ccc(Oc3ccccc3)cc2)c2ccc(C(=O)O)cc12
active: Potency [4] 6.01 µM
inactive: Potency [1] | Potency [3] | Potency [6] | Potency [5]

CC1C(=O)CC2C3C(O)CC(C(=O)O)C12CC3(C)C (configuration not stated)
inactive: Potency [1] | Potency [3] | Potency [4] | Potency [5]

CCC(NC(=O)CC(NC(=O)C(CO)NC(=O)C(CC)NC(=O)c1ccc[nH]1)c1ccccc1)C(=O)O (configuration not stated)
inactive: Potency [1] | Potency [3] | Potency [6] | Potency [4] | Potency [5]

COc1ccc2cc(OCC3(C(=O)O)CN(C(=O)c4ccc(F)cc4)C3)ccc2c1
inactive: Potency [1] | Potency [3] | Potency [6]

O=C(C1CC1)N1CC[C@@H](Cc2n[nH]c(=O)n2-c2ccc(-c3ccc4occc4c3)cc2)C1
inactive: Potency [1] | Potency [3] | Potency [4] | Potency [5]

CN(C)c1cccc(-c2c3c(=O)n(-c4ccccc4Cl)[nH]c3cc(=O)n2C)c1
active: Potency [6] 1.89 µM
inactive: Potency [1] | Potency [3] | Potency [4] | Potency [5]

COc1cc(O[C@@H]2O[C@H](CO)[C@@H](O)[C@H](O)[C@H]2O)c(CCC(=O)OC[C@H]2O[C@@H](Oc3cc(OC)c(C4OC(=O)C(C)(O)C4O)cc3CCC(=O)O)[C@H](O)[C@@H](O)[C@@H]2O)cc1C1OC(=O)C(C)(O)C1O (some centres not stated)
inactive: Potency [1] | activity change, negative = inhibition [3] 1.78% [at 11.6 µM] | activity change, negative = thiol reactive [6] 56% [at 11.5 µM] | activity, negative = inhibition [4] 0.289% [at 11.6 µM] | redox activity (% of DA3003) [5] -16.2% [at 11.5 µM]

Source: PubChem BioAssay (NCATS)
